Shown are actives, neighbours in structure and some others; about 15% of the full set was active somewhere.
DT40 TDP1 CPT – growth inhibition of DT40 Tdp1-/-;hTDP1 cells with camptothecin (screen for TDP1 inhibitors) | chicken DT40 Tdp1-/-;hTDP1 cells + 20 nM CPT, ATP luminescence, 48 h | Potency, µM (series often up to 46.2 µM), for the others: at the top dose activity change, negative = growth inhibition, most hits filed as inhibitors | 12% of 420,000 active; further: nearly all actives have a fitted effect of over 55% in size
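Chicken DT40 Tdp1-/- cells complemented with human TDP1, 400 cells/well, exposed to compounds plus 20 nM camptothecin for at least 48 h at 37 C; viability read as ATP content by CellTiter-Glo luminescence.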
Gal4-VP16 FLuc – inhibits Gal4-VP16 luciferase reporter, ROR gamma counter-screen; AID 2546; 3.5% of 310,000 active; Drosophila S2 Gal4-VP16 UAS-luciferase, luminescence, 20 h; Potency, µM (series often up to 53.6 µM), inactives show at the top dose activity, negative = inhibition, actives largely listed as inhibitors;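 further: Gal4-VP16 expression switched on by copper sulfate through the metallothionein promoter; nearly all actives have a fitted effect of over 50% in size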
ELG1 repair inh – ELG1-dependent DNA repair inhibition; HEK293T ELG1-luciferase reporter, luminescence, 16 h; DNA damage induced by 5-fluorouridine; Potency, µM (top dose mostly 46.1 µM), for the others: top-dose activity change, negative = inhibition, most hits filed as inhibitors; 2.3% of 330,000 active; further: nearly all actives have a fitted effect of over 55% in size
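DMSO vehicle served as the neutral condition. Each well held 2,000 cells given 5-fluorouridine plus compound; after 16 hr at 37 °C/5% CO2, ONE-Glo was added and luciferase measured 30 min later.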
TDP1 cell noCPT – qHTS for Inhibitors of human tyrosyl-DNA phosphodiesterase 1 (TDP1): qHTS in cells in absence of CPT | AID 686978, 2013 | DT40 Tdp1-/- hTDP1 cells, no CPT, ATP luminescence, 48 h | Potency, µM (doses to about 46.2 µM), for inactives: at the highest dose activity change, negative = growth inhibition, hits mostly inhibitors | 15% of 420,000 active; further: nearly all actives have a fitted effect of over 55% in size
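Compound effects on proliferation are scored in DT40 Tdp1-/-;hTDP1 cells in the absence of CPT. ATP levels (CellTiter-Glo luminescence) are recorded after a ≥48 hr, 37 °C incubation.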
RORgamma inh – ROR gamma (mouse) transcription inhibition | Drosophila S2 Gal4-RORgamma UAS-luciferase reporter, 20 h | Potency, µM (top dose mostly 53.6 µM), for the others: at the highest dose activity change, negative = inhibition, hits mostly inhibitors | 5.4% of 310,000 active | AID 2551; further: nearly all actives have a fitted effect of over 60% in size
Target sequence (P51450 whole entry, looked up, the tested form may be a part): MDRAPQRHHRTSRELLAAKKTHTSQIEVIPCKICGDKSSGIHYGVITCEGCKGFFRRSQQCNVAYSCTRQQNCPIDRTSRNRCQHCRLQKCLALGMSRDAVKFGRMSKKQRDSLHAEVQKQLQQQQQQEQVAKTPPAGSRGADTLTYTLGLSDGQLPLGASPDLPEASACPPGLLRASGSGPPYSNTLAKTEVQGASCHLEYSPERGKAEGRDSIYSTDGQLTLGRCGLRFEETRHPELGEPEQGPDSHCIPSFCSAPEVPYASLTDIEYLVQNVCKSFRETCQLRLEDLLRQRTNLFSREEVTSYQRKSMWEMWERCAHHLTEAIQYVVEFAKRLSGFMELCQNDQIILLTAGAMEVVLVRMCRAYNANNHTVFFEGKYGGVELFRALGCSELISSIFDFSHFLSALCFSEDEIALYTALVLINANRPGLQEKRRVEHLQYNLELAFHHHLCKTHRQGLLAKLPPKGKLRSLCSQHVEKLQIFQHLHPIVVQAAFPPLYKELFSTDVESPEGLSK
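Using a luciferase readout, inhibitors were identified by reduced reporter activity in Drosophila cells coexpressing a copper-inducible Gal4–ROR gamma fusion and UAS-driven Photinus luciferase, incubated 20 hr after 700 uM copper sulfate.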
12-LOX inh – ALOX12 (human) lipoxygenase inhibition | purified 12hLO, xylenol orange hydroperoxide absorbance | 1.1% of 580,000 active | Potency, µM (series often up to 108 µM), for the others: at the top dose activity change, negative = inhibition, hits mostly inhibitors | P18054
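Hydroperoxide product was detected by ferrous iron/xylenol orange as the 573 to 405 nm absorbance ratio. Arachidonic acid at 40 uM (final) was turned over for 30 min at room temperature by 150 nM human 12hLO, pH 7.0 Hepes buffer, after 15 min compound preincubation.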
Active calls of the source: *; ? = inconclusive; nt = no result given; [ ] = remark or other dose. The call rests on the fitted dose curve; in most records, active means well fitted curve in the direction sought with a large enough effect; inconclusive means small, poorly fitted or top-dose-only effect, or another doubt; inactive means no such curve, though single readings can be large; an effect the other way counts as inactive or inconclusive. On the % scale 0 is the no-effect control and ±100 the full control effect; potency means the concentration at half of the fitted maximal effect.

SMILES	DT40 TDP1 CPT	Gal4-VP16 FLuc	ELG1 repair inh	TDP1 cell noCPT	RORgamma inh	12-LOX inh
CCN(c1ccccc1)S(=O)(=O)c1cccc(C(=O)NCC(c2ccc(F)cc2)N2CCOCC2)c1 (stereo not given)	23µM*	nt	nt	10µM*	nt	0%
O=S(=O)(Nc1nc2ccccc2nc1NCCc1ccccc1)c1ccc(F)cc1	nt	nt	nt	nt	nt	14%
C[C@@H]1[C@H](c2ccccc2)OCCS(=O)(=O)N1Cc1cccc(C(F)(F)F)c1	?	nt	nt	18µM*	nt	nt
CCN1c2cc(C(=O)NC3CCCCCC3)ccc2C(=O)N2CCCCCC21 (stereo not given)	nt	nt	nt	nt	nt	-7%
CCCS(=O)(=O)N1CCC(n2c(C)nc3cccnc32)CC1	18µM*	nt	nt	18µM*	nt	-4%
Brc1csc(C=Nc2ccc3c(c2)OCCOCCOCCOCCO3)c1	0%	-7%	?	3%	-14%	-5%
CC1=NN(S(=O)(=O)c2ccc(Cl)cc2Cl)C(=O)c2ccccc2O1	16µM*	2%	-11%	16µM*	14%	-7%
Cc1ccc(C(=O)NCc2coc(-c3cccs3)n2)cc1	nt	nt	nt	nt	nt	-2%
CN(C)C(=O)c1ccc(NC(=O)COc2ccccc2-c2ccccc2)cc1	nt	nt	nt	nt	nt	5%
CC(C)CN(c1ccccc1)S(=O)(=O)c1nnc(NC(=O)C2CCCCC2)s1	5.2µM*	nt	nt	?	nt	18%
CCn1c(/C=C2\C(=O)N(C)c3ccccc32)nc2ccccc2c1=O	?	-1%	-2%	?	-25%	-4%
CCOC(=O)c1c(NC(=O)c2cc(=O)c3ccccc3o2)sc(C)c1C	nt	nt	nt	nt	nt	4%
CCC(C)NC(=O)C1=CC(c2cc(OC)ccc2OC)=NS(=O)(=O)N1C (stereo not given)	nt	nt	nt	nt	nt	-6%
CC(=O)N1CCN(C(=O)c2cccc3c(=O)c(C)c(-c4ccccc4)oc23)CC1	nt	nt	nt	nt	nt	4%
c1ccc(-n2ncc3c(N4CCCCC4)ncnc32)cc1	?	5.6µM*	?	-27%	5µM*	8%
Cc1cccc(CNC(=O)c2oc3c(c2C)-c2nn(Cc4cccc(Cl)c4)cc2CC3)c1	?	nt	nt	29µM*	nt	0%
O=C(N/N=C/c1cc(Br)cc([N+](=O)[O-])c1O)c1ccc(NC(=O)c2ccc(F)cc2)cc1	23µM*	11µM*	13µM*	15µM*	8.9µM*	?
CC(C)(C)C(=O)COC(=O)c1ccccc1Br	nt	nt	nt	nt	nt	-75%
CCO[C@H]1OC(C(=O)NCc2nc3ccccc3[nH]2)=C[C@@H](C)[C@@H]1CCCO	?	-4%	0%	?	8%	8%
Cc1ccc(C2Cn3nnc(C(=O)N4CCC(C(=O)NCc5cccs5)CC4)c3CO2)cc1 (stereo not given)	nt	nt	nt	nt	nt	11%
NC(=O)COc1ncn(-c2ccccc2)n1	2%	-2%	7%	-2%	10%	0%
Cc1c(/C=N\NC(=O)C2COc3ccccc3O2)c2ccccc2n1C (stereo not given)	0.73µM*	-5%	1%	0.92µM*	-8%	17%
CCOC(=O)C1CCN(C2=NC(=O)/C(=C/c3ccc(O)cc3)S2)CC1	?	-5%	7%	7.3µM*	-27%	nt
O=C(c1ccoc1)N1CCN(C(=O)c2nnn3c2COC(c2ccccc2)C3)CC1 (stereo not given)	nt	nt	nt	nt	nt	-18%
O=C(Nc1ccccc1)OCCNC(=O)c1cccc(Br)c1	0%	-8%	-4%	-25%	19%	34%
SMILES	DT40 TDP1 CPT	Gal4-VP16 FLuc	ELG1 repair inh	TDP1 cell noCPT	RORgamma inh	12-LOX inh
O=c1[nH]c(N2CCOCC2)nc2c1CCN(Cc1ccc(Br)cc1)CC2	nt	nt	nt	nt	nt	-26%
Cc1ccccc1-c1nc(-n2ccnc2)c2ccccc2n1	?	9%	nt	?	10µM*	?
N/C(COc1ncn(-c2ccccc2)n1)=N\S(=O)(=O)c1ccc(Cl)cc1Cl	?	11%	16µM*	-28%	11%	-2%
Cc1nc(-c2ccccc2)sc1C(C)N (stereo not given)	nt	nt	nt	nt	nt	-9%
CC(=O)Nc1ccc(-c2ccnc3c2CC(C)(C(=O)Nc2cccc(C(F)(F)F)c2)O3)cc1 (stereo not given)	15µM*	nt	nt	?	nt	-14%
COc1ccccc1NC(=S)c1ccccc1	7%	?	?	-7%	?	?
COc1cc(F)ccc1-c1csc(C(O)c2ccc(F)cc2)n1 (stereo not given)	23µM*	nt	nt	?	nt	?
COc1cc(CCN2C(=O)c3cccc4cccc(c34)C2=O)c(S(=O)(=O)NCCO)cc1OC	?	-6%	4.6µM*	?	?	10%
O=C(NCCNc1ccc([N+](=O)[O-])cc1C(F)(F)F)c1ccccc1	?	-24%	-15%	?	?	-4%
CSC1(SC2=NCCN2)SC2(NCCN2)S1	10µM*	nt	nt	13µM*	nt	?
COc1ccc(CN2CCN(Cc3ccccc3C(F)(F)F)CC2)c(OC)c1	?	-1%	-8%	16µM*	-4%	?
Cc1cc(C)nc(NC(=O)C(c2ccccc2)c2ccccc2)c1	?	14%	5%	15µM*	30%	-14%
CCc1ccc(N/C=C(/C#N)c2nc(-c3ccc(C)c(C)c3)cs2)cc1	nt	nt	nt	nt	nt	15%
c1ccc2nc(-c3ccncc3)ccc2c1	-20%	1%	?	-24%	-40%	0%
O=C(CN1CC(=O)Oc2ccccc21)OCC(=O)c1ccc(Br)cc1	21µM*	nt	nt	?	nt	0%
COc1ccc(-n2c(SCC(=O)Nc3ccc(C(N)=O)cc3)nc3ccccc3c2=O)cc1OC	-12%	3%	?	-25%	-13%	0%
CCN1CCN(C(C(=O)O)c2c[nH]c3cc(NC(=O)CCC(=O)O)ccc23)CC1 (stereo not given)	nt	nt	nt	nt	nt	-11%
CCn1cnnc1-c1nn(C)c2c1CN(C(=O)CN1CCCCCC1)CC2	nt	nt	nt	nt	nt	57%
O=C(CN(c1ccc(Br)cc1)S(=O)(=O)c1ccc(Cl)c([N+](=O)[O-])c1)NCC1CCCO1 (stereo not given)	16µM*	nt	nt	?	nt	33%
Cn1cc(S(=O)(=O)N2CCCC(C(=O)Nc3ccn(Cc4c(F)cccc4Cl)n3)C2)cn1 (stereo not given)	nt	nt	nt	nt	nt	25%
